Measured values taken from PubChem BioAssay AID488969 (Vanderbilt High Throughput Screening Facility, 2010).
In all, about 110,000 compounds were measured (“z-score”: median about -0.1, highest 2% from about 2 on). The entries come from a sample that favours the highest values as a whole. Active and inactive are the calls of the source.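 How the source made its calls: active means z-score in the third read window above 3 or below -3; inactive means the rest.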

Molecular target: Metabotropic glutamate receptor 8 (Rattus norvegicus) (UniProt P70579)
Test: mGluR8 Gi/Go-coupled signaling modulation – cell-based, rat, thallium flux, HTS, primary screen (AID 488969)
Details: HEK293 rat mGluR8, GIRK (G protein-gated inwardly rectifying potassium channel) thallium flux, FluoZin2; at 10 µM; stronger effect = higher value; submaximal glutamate (EC20) added with thallium

Chain of Metabotropic glutamate receptor 8 (Rattus norvegicus) (P70579 whole entry, looked up): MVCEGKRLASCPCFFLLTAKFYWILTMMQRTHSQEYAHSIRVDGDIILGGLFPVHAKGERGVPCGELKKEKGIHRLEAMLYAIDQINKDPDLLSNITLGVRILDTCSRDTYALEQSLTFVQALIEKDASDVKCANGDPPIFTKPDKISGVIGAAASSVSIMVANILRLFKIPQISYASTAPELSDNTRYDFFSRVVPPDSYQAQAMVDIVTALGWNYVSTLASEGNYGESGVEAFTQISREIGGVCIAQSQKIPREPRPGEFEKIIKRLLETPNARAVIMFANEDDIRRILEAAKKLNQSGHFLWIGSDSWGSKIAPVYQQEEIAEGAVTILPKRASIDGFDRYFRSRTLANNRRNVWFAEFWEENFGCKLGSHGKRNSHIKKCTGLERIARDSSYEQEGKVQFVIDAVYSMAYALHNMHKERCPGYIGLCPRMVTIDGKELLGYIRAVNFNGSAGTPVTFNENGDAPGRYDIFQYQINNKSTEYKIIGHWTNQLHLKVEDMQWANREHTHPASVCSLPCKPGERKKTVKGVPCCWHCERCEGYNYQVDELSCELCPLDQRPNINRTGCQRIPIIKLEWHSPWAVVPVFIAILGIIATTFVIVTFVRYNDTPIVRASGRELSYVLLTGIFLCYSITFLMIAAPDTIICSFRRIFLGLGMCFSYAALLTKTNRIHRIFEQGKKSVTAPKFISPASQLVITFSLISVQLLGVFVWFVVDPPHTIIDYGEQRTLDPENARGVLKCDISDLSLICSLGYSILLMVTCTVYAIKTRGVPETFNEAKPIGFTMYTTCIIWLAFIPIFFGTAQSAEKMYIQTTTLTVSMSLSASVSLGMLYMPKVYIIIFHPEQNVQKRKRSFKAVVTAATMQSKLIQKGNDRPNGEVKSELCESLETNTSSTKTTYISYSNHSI

| SMILES | z-score |
| --- | --- |
| O=C(NCc1nc2ccccc2[nH]1)c1ccc(Cl)c(S(=O)(=O)N2CCCC2)c1 | -0.297 |
| Cc1cccc(NC(=O)c2ccoc2C)n1 | 2.35 |
| Cc1cc(C)c2nc(NC(=O)C3CCCO3)sc2c1 (stereo not drawn) | 0.217 |
| O=C(NNC(=O)[C@@H]1CCCC[C@@H]1C(=O)O)c1cccs1 | 0.534 |
| Cc1ccc(-c2[nH]n3c(=O)c4c(nc3c2C)CCCC4)cc1 | 11 (active) |
| CCCNC(=S)Nc1ccc(Oc2ccccc2)cc1 | 0.463 |
| O=C(c1ccc(Cn2c(=O)[nH]c3ccccc3c2=O)cc1)N1CCN(c2ccc(Cl)cc2)CC1 | -0.127 |
| COc1ccc(-c2noc(-c3cc(C)cc(C)c3)n2)cc1OC | 0.138 |
| Cc1cc(C)n(-c2ccc(Cl)c(C(=O)Nc3cc(C(F)(F)F)ccc3Cl)n2)n1 | 0.25 |
| O=C(c1cccc(F)c1)N1CCN(C(=O)c2cc(-c3ccc(Cl)cc3Cl)on2)CC1 | 3.48 (active) |
| CC(C)(C)c1nnc(N/N=C/c2ccc(Br)cc2)n(N)c1=O | 0.0626 |
| Cc1ccc(/C=C(\NC(=O)c2ccc(C)cc2)c2nc(=S)[nH][nH]2)cc1 | 0.31 |
| CC(C)(C)n1nc2c(c1NC(=O)c1ccccc1F)CS(=O)C2 (stereo not drawn) | -0.492 |
| O=C1CC(c2ccncc2)c2cc3c(cc2N1)OCCO3 (stereo not drawn) | 7.59 (active) |
| CC(C)(C)NCCCCOc1ccc(F)cc1 | 2.98 |
| COc1ccc(/C=N\N=C2/SC(CC(=O)O)C(=O)N2c2ccc(O)cc2)cc1OC (stereo not drawn) | -0.0449 |
| C=CCSc1[nH]c(=O)cc(C)c1C(N)=O | 0.533 |
| COc1ccc(Nc2cc(C)nc3ccccc23)cc1 | 2.44 |
| Cn1cc(CN2CCc3ccccc3C2)c2ccccc21 | 0.58 |
| CCN(CC)CCCn1c(=S)[nH]c2cc(Cl)ccc2c1=O | 4.1 (active) |
| Cc1ccccc1-n1c(C)nnc1SCc1cc(=O)oc2ccc3ccccc3c12 | 0.0722 |
| COC(=O)c1ccc(/C=N\N2CCN(Cc3ccc(C)cc3)CC2)cc1 | -0.269 |
| Cc1cc(C)cc(C(=O)OCC(=O)Nc2cccc(S(=O)(=O)NC3=NCCCCC3)c2)c1 | 0.0544 |

| SMILES | z-score |
| --- | --- |
| O=C(Nc1ccccc1)c1cccc(C(F)(F)F)c1 | -0.053 |
| Cc1sc2nc(C3CCCCC3)nc(SCC(=O)N3CC(=O)Nc4ccccc43)c2c1C | -0.0509 |
| CCCC(=O)NC(=S)Nc1ccc(Cl)cn1 | 0.131 |
| CC(CN1CCN(C)CC1)OC(=O)c1ccc(Cl)cc1 (stereo not drawn) | 1.05 |
| C1CCC2(CC1)OCC1(CO2)COC2(CCCCC2)OC1 | 3.83 (active) |
| CCN(CC)S(=O)(=O)c1cccc(S(=O)(=O)N2CCCCC2)c1 | -0.121 |
| CN1CCC/C1=C/C=C1\SC(=S)NC1=O | 2.4 |
| O=C(COC(=O)Cc1ccc(Cl)cc1Cl)NCCC1=CCCCC1 | -1.17 |
| Cc1ccc2nc(SCC(=O)N3CCOCC3)[nH]c2c1 | 0.844 |
| Cc1ccc(C)c(NC(=S)NC(NC(=O)OCc2ccccc2)C(Cl)(Cl)Cl)c1 (stereo not drawn) | -0.108 |
| CCC1(C)C(Nc2c(C)cccc2C)=NC(=S)N1c1ccc(NC(C)=O)cc1 (stereo not drawn) | -0.38 |
| Cc1ccc(N(C(=O)c2csnn2)C(C(=O)NC(C)(C)C)c2ccncc2)cc1 (stereo not drawn) | -0.134 |
| O=C(NC1CCCc2ccccc21)c1cccc(S(=O)(=O)N2CCN(c3ccccc3)CC2)c1 (stereo not drawn) | 2.28 |
| COc1ccc(S(=O)(=O)NNC(=O)c2cc3c4ccccc4n(C)c3s2)cc1 | -0.127 |
| CCOC(=O)c1[nH]c(C)c(C(=O)N(C)Cc2ccccc2)c1C | 0.89 |
| CCOC(=O)c1ccc(NC(=O)c2ccccc2[N+](=O)[O-])cc1 | -0.169 |
| COC(=O)C1=C(C)N(C)C(=O)/C1=C\c1ccco1 | -0.144 |
| Cc1ccccc1OCc1nnc(SCc2cc(=O)[nH]c3ccccc23)n1-c1ccccc1 | 0.00735 |
| CCC(=O)Nc1nc2ccccc2n1CCN(CC)CC | -0.0953 |
| O=C(Nc1cc(C(F)(F)F)ccc1N1CCOCC1)c1cn2ccccc2n1 | -0.314 |
| CCc1ccc2c(c1)C1(NN=C(c3ccccc3)S1)C(=O)N2 (stereo not drawn) | 0.104 |
| O=C1NC(=O)/C(=C\c2ccc(Sc3ccc(Cl)cc3)o2)N1 | -0.263 |
| CN1CCN(/C(=N\S(=O)(=O)c2ccc(F)cc2)c2ccccc2)CC1 | -0.0184 |

| SMILES | z-score |
| --- | --- |
| CCn1c(C)c(C2=CCN(S(=O)(=O)c3ccc(C)cc3)CC2)c2ccccc21 | 0.0891 |
| O=C(Nc1ccccc1C(=O)N/N=C/c1ccco1)c1ccc(Cl)cc1 | 0.162 |
| Cn1c(SCC(=O)NCc2ccc3c(c2)OCO3)nnc1-c1c[nH]c2ccccc12 | -0.821 |
| CC(CNCC1CCCO1)COc1cccc2ccccc12 (stereo not drawn) | 0.285 |
| Cc1ccccc1-c1nnn(CC(=O)N2CCN(S(=O)(=O)c3ccc(Cl)cc3)CC2)n1 | -0.031 |
| CC(C)C(=O)NC(=S)Nc1ccccc1C(F)(F)F | 0.0217 |
| CCN(CC)CCn1c(=S)[nH]c2ncccc2c1=O | 0.0629 |
| Cc1nn(-c2ccc3nnc(Br)n3n2)c(C)c1Br | -0.48 |
| CCOc1ccc(Cn2ccnc2CCl)cc1[N+](=O)[O-] | -0.00871 |
| CC1(C)CC(=O)c2c(nn(-c3ccccc3)c2N)C1 | -0.372 |
| Cc1nc(SCC(=O)NCc2ccco2)c2c(C)c(C)sc2n1 | -0.0392 |
| Cc1ccc(C(=O)Oc2coc(CSc3nnc(NC(=O)C4CC4)s3)cc2=O)cc1C | 0.84 |
| O=S(=O)(c1ccccc1)N1CCN(C(=S)Nc2ccc(F)cc2)CC1 | 3.37 (active) |
| CCOC(=O)Nc1cc2c(cc1C(C)=O)OCO2 | 0.657 |
| CCSc1nnc(NC(=O)CC)s1 | 5.27 (active) |
| COc1cc(C)c(NC(=S)Nc2cccc(Cl)c2)cc1OC | 0.0992 |
| CC(C)(C)C1CC=C2C(C#N)=C(N)C(C#N)(C#N)C(c3cccs3)C2C1 (stereo not drawn) | 0.0392 |
| CC1CCCC(NC(=S)NC(=O)c2ccccc2Br)C1C (stereo not drawn) | 2.91 |
| CCOc1c2ccc(C(=O)NCc3cc(C(F)(F)F)cc(C(F)(F)F)c3)cc2nn1C | 0.112 |
| Fc1ccc(NC(=S)N2CCCC2)cc1 | -0.0754 |
| CCOC(=O)c1ccc(Oc2c(C)oc3cc(OS(C)(=O)=O)ccc3c2=O)cc1 | -0.214 |
| CCCOc1ccc(N2C(=O)CC(N3CCN(c4nc5ccccc5s4)CC3)C2=O)cc1 (stereo not drawn) | 0.835 |
| CN1/C(=C/C2CC(=O)N(c3ccc([N+](=O)[O-])cc3)C2=O)C(C)(C)c2ccccc21 (stereo not drawn) | -0.329 |

| SMILES | z-score |
| --- | --- |
| c1ccc(-c2cn3nc(-c4ccccc4)c(-c4ccccc4)nc3n2)cc1 | -1.03 |
| C=CCOc1cccc(C2/C(=C(/O)c3ccc(Cl)cc3)C(=O)C(=O)N2CCN2CCOCC2)c1 (stereo not drawn) | -0.349 |
| CN1CCN(Cc2cccc(Oc3ccccc3)c2)CC1 | 0.0807 |
| O=C(Nc1nnc(-c2ccc3c(c2)CCCC3)o1)C1CCCCC1 | -0.309 |
| CC(C)n1cc(NC(=O)c2cc(-c3ccccc3)on2)cn1 | 16.8 (active) |
| CC1=C/C(=N\OS(=O)(=O)c2ccccc2)C=CC1=O | 3 |
| COC(=O)c1sccc1NC(=O)CSc1cccc(Cl)c1Cl | -0.0544 |
| CCC(C)NC(=O)C1CCN(c2nc(OC)nc(OC)n2)CC1 (stereo not drawn) | 0.12 |
| Cc1ccc(NC(=S)N/C(=N/S(=O)(=O)c2ccccc2)c2ccccc2)cc1 | 1.36 |
| O=C(Nc1ccccc1N1CCCCC1)c1cccs1 | 0.223 |
| N#CCSc1nc2ccc(N3CCOCC3)cc2c(=O)n1CCc1ccccc1 | 4.95 (active) |
| O=C(CCc1nc(-c2ccccc2F)no1)NC1CCN(Cc2ccccc2)CC1 | 0.608 |
| C/C(=N\NC(=O)c1ccccc1)c1nc2ccccc2n1C | 3.71 (active) |
| CC1Oc2ccccc2N(CC(=O)NCC2CCCO2)C1=O (stereo not drawn) | -0.413 |
| CC1(c2ccccc2)CC(C)(C)N2C(=O)/C(=C3\SC(=S)NC3=O)c3cccc1c32 (stereo not drawn) | 5.26 (active) |
| CC1(C)CC(=O)c2c(nc3ccccc3c2N)C1 | -1.01 |
| O=C(CSc1nnc(CNC(=O)c2ccco2)o1)c1ccccc1 | 0.135 |
| COc1ccc(C(=O)Nc2c(C)ccc3nsnc23)cc1[N+](=O)[O-] | 0.723 |
| O=C(NC(=S)NC1CC1)c1cccnc1 | 0.798 |
| Cc1ccc(-n2c(SCC(=O)N3CC(=O)Nc4ccccc43)nc3ccccc3c2=O)cc1C | -0.183 |
| COC(=O)c1c(NS(C)(=O)=O)sc2c1CCCC2 | 0.0189 |
| COc1ccc(C2NC(=O)c3n[nH]c(C)c32)c(OC)c1 (stereo not drawn) | 0.447 |
| CC1CCc2c(sc(NC(=O)CN3CCN(C(=O)c4ccco4)CC3)c2C#N)C1 (stereo not drawn) | 0.101 |

| SMILES | z-score |
| --- | --- |
| Cc1nn(Cc2ccc(Cl)cc2Cl)c(Cl)c1/C=N/NC(=O)CNc1cccc(C(F)(F)F)c1 | -0.087 |
| Cc1cccc(CSCCNC(=O)Nc2ccccc2)c1 | -0.872 |
| Cn1c(N)c(C(=O)c2ccccc2)c(=O)n(C)c1=O | -0.397 |
| Cc1cc(C)c(CSc2ncc(-c3ccc([N+](=O)[O-])cc3)[nH]2)c(C)c1 | -0.26 |
| Cc1ccccc1C(=O)Nc1ccccc1C(=O)N/N=C\c1ccco1 | 5.6 (active) |
| COc1ccccc1NC(=S)Nc1cccc2cnccc12 | -0.138 |
| Nc1ccccc1C(=O)NNc1ncc(C(F)(F)F)cc1Cl | 0.251 |
| COc1ccc(N2CCN(C(=O)CCCn3c(=S)[nH]c4cc5c(cc4c3=O)OCO5)CC2)cc1 | -0.487 |
| COc1ccccc1NC(=O)c1cccc(NC(=O)c2ccco2)c1 | -0.669 |
| Cc1occc1-c1nnc(SCC(=O)N(C)CCC#N)n1N | 0.286 |
| OC(CN1C2=NCCCN2c2ccccc21)c1ccc(Cl)cc1 (stereo not drawn) | 0.782 |
| COC(=O)c1c(NC(=O)CN(c2ccccc2)S(C)(=O)=O)sc2c1CCCC2 | 0.77 |
| O=C(CC(=O)c1ccccc1O)c1cccc(F)c1 | 3.63 (active) |
| CC1=C(C)C(c2ccccc2)NC(=S)N1 (stereo not drawn) | 3.39 (active) |
| S=C(Nc1ccc(Cl)cc1)N1CCCC1 | 0.113 |
| CSCSC1=C(C#N)C(c2ccccc2Cl)C(C(C)=O)=C(C)N1 (stereo not drawn) | -2.68 |
| COc1cc(/C=N/O)cc(Br)c1OCC(=O)NCc1ccccc1 | 0.215 |
| CSc1ccc(CCNC(=O)CSc2ccsc2[N+](=O)[O-])cc1 | -0.173 |
| O=C(N/N=C/c1ccc2cccc(OCc3ccccc3)c2n1)c1ccc(Br)cc1 | 3.65 (active) |
| CCOC(=O)c1cnc2c(C)c(C)ccc2c1Nc1ccc(S(=O)(=O)Nc2ncccn2)cc1 | -0.177 |
| CCOC(=O)c1c(C)[nH]c(C(=O)COC(=O)CNC(=O)c2ccc(Br)cc2)c1C | -0.279 |
